Measured values published in the supplement of paper PMC8371130.
Counter-ions that a name gives are not always drawn.

Tested on: HL-1
Assay: relative cell viability (CellTiter-Glo) vs DMSO control (% of DMSO control); higher = more viable cells
How it was run: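 Compounds at 40, 200, 1000 or 5000 nM in 0.01% DMSO were added to HL-1 mouse atrial cardiomyocytes plated at 1000 cells per well in 384-well plates. The next day, cells were exposed to 1% O2 for 48 h and then reoxygenated for 24 h, or left in normoxia for the same time. Viability was read with CellTiter-Glo luminescence and normalised to vehicle-treated controls.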

[1] = oxygen condition: hypoxia 48 h (1% O2) + reoxygenation 24 h, 40 nM
[2] = oxygen condition: hypoxia 48 h (1% O2) + reoxygenation 24 h, 200 nM
[3] = oxygen condition: hypoxia 48 h (1% O2) + reoxygenation 24 h, 1000 nM
[4] = oxygen condition: hypoxia 48 h (1% O2) + reoxygenation 24 h, 5000 nM
[5] = oxygen condition: normoxia 72 h, 40 nM
[6] = oxygen condition: normoxia 72 h, 200 nM
[7] = oxygen condition: normoxia 72 h, 1000 nM
[8] = oxygen condition: normoxia 72 h, 5000 nM

Row | SMILES | relative cell viability [1] | relative cell viability [2] | relative cell viability [3] | relative cell viability [4] | relative cell viability [5] | relative cell viability [6] | relative cell viability [7] | relative cell viability [8]
1 | CCC[C@@H]1C[C@@H](C(=O)N[C@@H]([C@H]2O[C@H](SC)[C@H](O)[C@@H](O)[C@H]2O)[C@H](C)Cl)N(C)C1 [Clindamycin hydrochloride] | 98.5 | 93.8 | 91.3 | 102 | 102 | 98 | 100 | 86.2
2 | CC(C[N+](C)(C)C)OC(N)=O (centres undefined) [Bethanechol chloride] | 96.1 | 99.6 | 107 | 86.9 | 104 | 104 | 98.4 | 111
3 | CCCc1ncc(C[n+]2ccccc2C)c(N)n1 [Amprolium HCl] | 104 | 104 | 108 | 110 | 97.4 | 104 | 110 | 100
4 | O=P(O)(O)C(O)(Cn1ccnc1)P(=O)(O)O [Zoledronic Acid] | 104 | 100 | 100 | 111 | 104 | 107 | 102 | 109
5 | O=C1CCc2ccc(OCCCCN3CCN(c4cccc(Cl)c4Cl)CC3)cc2N1 [Aripiprazole] | 98.7 | 104 | 97 | 97.8 | 99 | 99.7 | 98.7 | 99.9
6 | COC(=O)C1=C(C)NC(C)=C(C(=O)OCCN2CCN(C(c3ccccc3)c3ccccc3)CC2)C1c1cccc([N+](=O)[O-])c1 (centres undefined) [Manidipine] | 103 | 103 | 99.6 | 105 | 102 | 99.2 | 103 | 103
7 | CC(C)(Oc1ccc(Cl)cc1)C(=O)O [Clofibric acid] | 106 | 105 | 108 | 115 | 104 | 106 | 104 | 109
8 | CCC1(c2ccccc2)C(=O)NCNC1=O [Primidone] | 101 | 105 | 110 | 95.7 | 104 | 103 | 98.6 | 106
9 | O=c1[nH]cc(F)c(=O)[nH]1 [Adrucil] | 110 | 94.1 | 52.9 | 18.6 | 96.6 | 81.2 | 42.9 | 15.4
10 | COC(=O)C1=C(C)NC(C)=C(C(=O)OCC(C)C)C1c1ccccc1[N+](=O)[O-] (centres undefined) [Nisoldipine] | 106 | 104 | 107 | 110 | 99.2 | 110 | 116 | 111
11 | CCOC(=O)c1c(C)n(C)c2ccc(O)cc12 [Mecarbinate] | 102 | 102 | 101 | 113 | 101 | 99.4 | 106 | 110
12 | COc1ccc(CC2c3cc(OC)c(OC)cc3CC[N+]2(C)CCC(=O)OCCCCCOC(=O)CC[N+]2(C)CCc3cc(OC)c(OC)cc3C2Cc2ccc(OC)c(OC)c2)cc1OC (centres undefined) [Atracurium besylate] | 104 | 96.7 | 91.2 | 23.1 | 101 | 93.3 | 95.7 | 18.9
13 | Cc1ccc(NC(=O)c2ccc(CN3CCN(C)CC3)cc2)cc1Nc1nccc(-c2cccnc2)n1 [Imatinib Mesylate] | 121 | 117 | 136 | 111 | 122 | 146 | 156 | 117
14 | CC(=O)[C@H]1CC[C@H]2[C@@H]3CC=C4C[C@@H](O)CC[C@]4(C)[C@H]3CC[C@]12C [Pregnenolone] | 100 | 103 | 106 | 117 | 101 | 101 | 105 | 107
15 | O=C1[C@H](CC[C@H](O)c2ccc(F)cc2)[C@@H](c2ccc(O)cc2)N1c1ccc(F)cc1 [Ezetimibe] | 111 | 104 | 108 | 115 | 111 | 112 | 116 | 112
16 | CC1CNc2c(cccc2S(=O)(=O)N[C@@H](CCCNC(=N)N)C(=O)N2CC[C@@H](C)C[C@@H]2C(=O)O)C1 (some centres undefined) [Argatroban] | 97.7 | 97.5 | 94.6 | 106 | 97.3 | 95.6 | 97.6 | 106
17 | NC[C@H](O)c1ccc(O)c(O)c1 [Noradrenaline bitartrate monohydrate] | 105 | 104 | 104 | 111 | 98.9 | 99.7 | 113 | 109
18 | OCC(CO)N[C@H]1C[C@](O)(CO)[C@@H](O)[C@H](O)[C@H]1O [Voglibose] | 109 | 117 | 113 | 113 | 105 | 114 | 116 | 115
19 | O=C(CCCN1CC=C(n2c(=O)[nH]c3ccccc32)CC1)c1ccc(F)cc1 [Droperidol] | 94.9 | 102 | 105 | 103 | 97.3 | 97 | 93.9 | 106
20 | Nc1cc(C(Cl)=C(Cl)Cl)c(S(N)(=O)=O)cc1S(N)(=O)=O [Clorsulon] | 109 | 105 | 107 | 113 | 110 | 115 | 116 | 110
21 | Cc1c(N(C)C)c(=O)n(-c2ccccc2)n1C [Amidopyrine] | 107 | 111 | 109 | 114 | 107 | 105 | 110 | 118
22 | CCN(CC)CC#CCOC(=O)C(O)(c1ccccc1)C1CCCCC1 (centres undefined) [Oxybutynin chloride] | 94.2 | 99.1 | 98.7 | 98.8 | 104 | 96.3 | 91.2 | 107

Row | SMILES | relative cell viability [1] | relative cell viability [2] | relative cell viability [3] | relative cell viability [4] | relative cell viability [5] | relative cell viability [6] | relative cell viability [7] | relative cell viability [8]
23 | NC[C@H]1CC[C@H](C(=O)O)CC1 [Tranexamic acid] | 99.9 | 102 | 100 | 104 | 101 | 104 | 102 | 112
24 | O=c1c(-c2ccc(O)cc2)coc2cc(O)cc(O)c12 [Genistein] | 104 | 106 | 113 | 110 | 111 | 104 | 106 | 111
25 | O=C(O)c1ccc(-n2nc(-c3ccccc3O)nc2-c2ccccc2O)cc1 [Deferasirox] | 93.2 | 100 | 99.7 | 88.1 | 97 | 104 | 94.3 | 42.9
26 | CNC(=O)c1ccccc1Sc1ccc2c(/C=C/c3ccccn3)n[nH]c2c1 [Axitinib] | 110 | 114 | 117 | 116 | 105 | 108 | 112 | 111
27 | NC(=O)CC[C@H](N)C(=O)O [L-Glutamine] | 98.4 | 99.1 | 103 | 105 | 102 | 97.4 | 114 | 113
28 | C=CCNC(N)=S [Allylthiourea] | 118 | 102 | 115 | 122 | 106 | 100 | 109 | 124
29 | Cl.N=C(N)NCCC[C@H](N)C(=O)O [L-Arginine HCl] | 97.5 | 104 | 104 | 118 | 100 | 104 | 108 | 107
30 | CC1=C(/C=C/C(C)=C/C=C/C(C)=C\C(=O)O)C(C)(C)CCC1 [Isotretinoin] | 103 | 102 | 105 | 111 | 116 | 104 | 107 | 112
31 | CNC[C@H](O)c1ccc(O)c(O)c1 [Epinephrine bitartrate] | 99.2 | 98.8 | 97.2 | 6.86 | 101 | 102 | 98.4 | 3.42
32 | CCc1c2c(nc3ccc(OC(=O)N4CCC(N5CCCCC5)CC4)cc13)-c1cc3c(c(=O)n1C2)COC(=O)[C@]3(O)CC [Irinotecan HCl Trihydrate] | 89 | 95.6 | 64.6 | 40.2 | 99 | 83.5 | 62.5 | 40.2
33 | CNC[C@H](O)c1cccc(O)c1 [Phenylephrine HCl] | 110 | 108 | 102 | 109 | 110 | 108 | 117 | 118
34 | O=C1Cc2cc(CCN3CCN(c4nsc5ccccc45)CC3)c(Cl)cc2N1 [Ziprasidone hydrochloride] | 105 | 101 | 106 | 102 | 107 | 98.2 | 104 | 98.4
35 | COc1cccc2c1C(=O)c1c(O)c3c(c(O)c1C2=O)C[C@@](O)(C(C)=O)C[C@@H]3O[C@H]1C[C@H](N)[C@H](O)[C@H](C)O1 [Daunorubicin HCl] | 56.7 | 30.5 | 17.2 | 2.34 | 62.6 | 29.6 | 10.3 | 2.68
36 | NCCS [Cysteamine HCl] | 101 | 108 | 109 | 106 | 102 | 102 | 106 | 111
37 | CN(C)CCCN1c2ccccc2CCc2ccccc21 [Imipramine HCl] | 98.5 | 98.9 | 96.2 | 110 | 100 | 101 | 101 | 111
38 | COC(=O)[C@H](c1ccccc1Cl)N1CCc2sccc2C1 [Clopidogrel] | 105 | 103 | 106 | 111 | 108 | 111 | 105 | 119
39 | CNC(=O)c1cc(Oc2ccc(NC(=O)Nc3ccc(Cl)c(C(F)(F)F)c3)cc2)ccn1 [Sorafenib] | 104 | 105 | 116 | 114 | 109 | 101 | 118 | 114
40 | CN1CC(=O)NC1=N [Creatinine] | 105 | 104 | 106 | 114 | 102 | 97.3 | 100 | 108
41 | C#CCN[C@@H]1CCc2ccccc21 [Rasagiline mesylate] | 94.8 | 96.7 | 98.2 | 102 | 93.3 | 92.9 | 99.4 | 108
42 | CCN(CC)CC(=O)Nc1c(C)cccc1C [Lidocaine] | 111 | 106 | 104 | 111 | 112 | 108 | 109 | 112
43 | O=c1oc2c(O)c(O)cc3c(=O)oc4c(O)c(O)cc1c4c23 [Ellagic acid] | 113 | 104 | 114 | 124 | 101 | 113 | 118 | 119
